Compounds with a hit are over-represented: about 0.47% of the library has one in this group of screens.
UDG counterscr: Primary qHTS assay for inhibitors of Activation Induced Cytidine Deaminase (AID): UDG Counterscreen signal; 0.14% of 91,000 active; Potency, µM (top dose mostly 115 µM), for the others: at the top dose activity change, negative = inhibition, usual class: inhibitors; AID 1347430, 2020; FRET deamination/UDG coupled assay, UDG read, 4 h; further: nearly all actives have a fitted effect of over 65% in size
AID inh: Primary qHTS assay for inhibitors of Activation Induced Cytidine Deaminase (AID): AID signal | Potency, µM (titrated, usually from 115 µM), usual class: inhibitors | Single-stranded DNA cytosine deaminase (Homo sapiens), Q9GZX7 | 0.32% of 91,000 active | AID 1347428, 2020 | AID deamination FRET fluorescence, UDG-coupled, 4 h; further: nearly all actives have a fitted effect of over 25% in size
Target sequence (Q9GZX7 whole entry, looked up): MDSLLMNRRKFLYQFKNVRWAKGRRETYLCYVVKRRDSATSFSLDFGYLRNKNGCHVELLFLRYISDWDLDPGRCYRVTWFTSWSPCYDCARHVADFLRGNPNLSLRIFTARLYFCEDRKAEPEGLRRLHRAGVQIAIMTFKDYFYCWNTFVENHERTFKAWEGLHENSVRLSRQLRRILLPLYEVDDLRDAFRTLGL
Numbers without * were called inactive; i = inactive; ? = inconclusive; ! = not confirmed by another sample; [ ] = another dose, or the depositor's remark. The call rests on the fitted dose curve; in most records, active means well fitted curve in the direction sought with a large enough effect; inconclusive means small, poorly fitted or top-dose-only effect, or another doubt; inactive means no such curve, though single readings can be large; an effect the other way counts as inactive or inconclusive. On the % scale 0 is the no-effect control and ±100 the full control effect; potency means the concentration at half of the fitted maximal effect.

SMILES	UDG counterscr	AID inh
O=S(=O)(/N=c1\ssc(-c2ccccc2)c1Cl)c1ccccc1	0%	i
O=C(NCC(c1cccnc1)N1CCc2ccccc21)c1ccc(Cl)cc1 (centres undefined)	-12%	?
Cc1ccc(Cl)cc1N1CCN(CCCNC(=O)c2ccc3nc(N4CCCCC4)sc3c2)CC1	-4%	?
CCOc1ccc(-c2nn(-c3ccccc3)cc2C2NC(=O)NC(C)=C2C(=O)OC(C)C)cc1C (centres undefined)	?	45µM*!
COc1cc(C2CC(=O)Nc3ccsc32)ccc1OCC(N)=O (centres undefined)	8%	i
Cc1ccc(Cl)cc1NC(=O)Nc1nnc(N(C)Cc2ccccc2)s1	89µM*	i
Cc1ccc(NC(=O)Nc2nnc(N(C)Cc3ccccc3)s2)c(C)c1	-10%	i
COc1cc(OC)cc(C(=O)Nc2ccc3nc(N4CCC(C)CC4)cc(C)c3c2)c1	?	40µM*
Cc1cccc2c(C(=O)O)cc(-c3ccc(Cl)s3)nc12	7%	?
Brc1c(Br)c(Br)c2[nH]cnc2c1Br	-5%	i
COc1ccc(C(=O)/C(C#N)=C\c2ccc(OC(F)F)c(OC)c2)cc1	-7%	i
Cc1ccc(-c2noc(CSc3nnc(C4CC4)n3-c3ccccc3)n2)cc1	89µM*	i
Cc1noc2ncnc(Nc3ccc(F)cc3)c12	-13%	i
O=C(O)c1c(-c2ccccc2)oc2ccc(OCc3c(F)cccc3Cl)cc12	-16%	79µM*
Cn1c(=O)c2c(-c3ccc(Br)cc3)n(CCc3ccccc3)cc2n(C)c1=O	0%	40µM*
COc1ccc(S(=O)(=O)N(CC(=O)NC(C)c2ccccc2)c2ccc(C)cc2)cc1OC (centres undefined)	?	45µM*
CCCOC(=O)c1cc(NC(=O)c2cc(Br)ccc2OC)ccc1N1CCOCC1	-6%	i
CCOc1ccccc1-c1cc(C(=O)O)c2ccccc2n1	0%	i
N.N.N.N.N.N.N.N.N.N.N.N.N.N.O.O.[Ru+4].[Ru+5].[Ru+5]	32µM*	22µM*
CN1CCN(c2nc3c(S(=O)(=O)c4ccc(Cl)cc4)nnn3c3ccsc23)CC1	-16%	?
Cc1cccc(C)c1OCCCCn1c(C2CC(=O)N(c3ccc(F)cc3)C2)nc2ccccc21 (centres undefined)	79µM*	?
N#C/C(=C\c1ccnc2ccccc12)c1nc2ccccc2s1	79µM*	?
COc1cccc(Cc2nc3ccccc3nc2SCC(=O)N2CCCCC2C)c1 (centres undefined)	-3%	?
COCCCNC(=O)c1cc2c(-c3cccc(OC)c3)nn(C)c2s1	-26%	i
COc1cccc(-c2nc(CS(=O)CC(=O)N3CCN(c4cccc(C(F)(F)F)c4)CC3)c(C)o2)c1 (centres undefined)	-14%[57.5 µM]	45µM*
SMILES	UDG counterscr	AID inh
CCC(C)c1ccc(OCC(=O)Nc2cccc(-c3nc4ncccc4o3)c2)cc1 (centres undefined)	-17%	32µM*
CCOc1ccc(CCNC(=O)c2nc(-c3cccc(F)c3)n3c2CCCCC3)cc1OCC	?	18µM*
CC(C)C(=O)Nc1ccc(Cl)cc1F	-2%	i
COC(=O)C1=CN(C(C)C)C=C(C(=O)OC)C1c1ccc(C)s1	5%	i
COC(=O)C1=C(C)NC(=O)NC1c1cn(-c2ccccc2)nc1-c1ccc(OC)c(Cl)c1 (centres undefined)	-21%	i
Cc1ccc(NC(=O)/C(C#N)=C\c2ccccc2OC(F)F)cc1	-9%	i
O=C(O)C/C(=C/c1ccsc1)c1nc2ccccc2s1	11%	i
Cc1ccc(-c2noc(CSc3nnc(C)n3-c3ccc(C)cc3)n2)cc1	-21%	?
COCCSc1nnc(-c2ccc(Cl)cc2)n1-c1ccc(OC)cc1	-5%	i
CCOc1ccccc1NC(=O)C(C)Sc1nc(-c2ccccc2)c(C#N)c(=O)[nH]1 (centres undefined)	7%	35µM*
COc1cc(/C=N/O)cc(I)c1O	-15%	i
CCCC(=O)N1CC(=O)Nc2ccc(Cl)cc2C1c1ccc(F)cc1 (centres undefined)	-1%	i
CCc1ccccc1NC(=O)Cn1cnc2c(cnn2-c2cc(Cl)ccc2C)c1=O	5%	i
CCCNc1c(NC(=O)Nc2ccccc2OCC)c(=O)oc2ccccc12	11%	i
CCOc1ccccc1C1C(C#N)=C(N)OC2=C1S(=O)(=O)N(CC)c1ccccc12 (centres undefined)	-2%	i
O=C(COc1ccc2oc3c(c2c1)CCCC3)OCC(=O)c1ccc2c(c1)OCO2	-4%	i
CC(=O)c1ccc(NC(=O)CC2Nc3cccc4cccc(c34)NC2=O)cc1 (centres undefined)	?	79µM*
Cc1ccc(/C=C/c2onc(C)c2S(=O)(=O)N2CCC(C(=O)N3CCC(N(C)C(C)C)CC3)CC2)cc1	-20%	45µM*
Cc1ccc(C2=NC(c3ccccc3)=Nc3ccc(Cl)cc3N2)cc1	?	i
O=C1C(O)=C(c2ccccc2)C(c2ccccc2F)N1c1ccc(F)cc1 (centres undefined)	4%	i
CCOc1ccc(-n2c(C)nc3cc(C(=O)NCc4ccc(C)cc4)ccc32)cc1	-15%	32µM*
CCN(CC(=O)NC(C)C)C(=O)c1ccc(SC(C)C)cc1	-7%	i
Cc1ccc(N/N=C/C(Br)=C/c2ccccc2)cc1Cl	-9%	i
CCCCC1CCC(C(=O)N2CC(=O)Nc3ccc(F)cc3C2c2ccc(F)cc2)CC1 (centres undefined)	-23%	35µM*
Cc1cc(NC(=O)CCN2CCN(Cc3cccc4ccccc34)CC2)ccc1Br	89µM*	?
SMILES	UDG counterscr	AID inh
O=C(NCC(c1cccs1)N1CCCCCC1)c1cc(=O)c2ccc(Br)cc2o1 (centres undefined)	5%	i
CC(C)CC(NC/C=C/c1ccccc1)C(=O)O (centres undefined)	-5%	i
O=[N+]([O-])c1ccc(Nc2ccc(Cl)cc2)c2nonc12	-6%	i
Cc1ccccc1Cc1c(C)nc2nc(SCC(=O)NCCc3ccc(Cl)cc3)nn2c1C	-25%	?
FC(F)(F)c1cccc(-n2nnnc2C2(N3CCOCC3)CCCC2)c1	89µM*	i
O=C(C1=C(O)C(=O)N(c2nc3ccc(Cl)cc3s2)C1c1ccco1)c1ccco1 (centres undefined)	-5%	50µM*
O=C(O)c1ccc(-n2c(/C=C\c3ccc(O)cc3)nc3ccccc3c2=O)cc1	-7%	i
O=C(COC(=O)C1(c2ccc(F)cc2)CCCC1)Nc1cc([N+](=O)[O-])ccc1F	2%	i
Cn1nc(CC(=O)Nc2ccc(S(=O)(=O)N3CCCCCC3)cc2)c2ccccc2c1=O	-4%	i
CC(C)(C)c1ccc2c(c1)OCCOCCOCCO2	6%	i
COCCn1c(N2CCCC(C)C2)nc2c1c(=O)[nH]c(=O)n2C (centres undefined)	3%	i
CCc1ccc(CNC(=O)C(=O)c2c(C)[nH]c3ccccc23)cc1	3%	i
Cc1ccc(C)c(OCCn2c(C3CC(=O)N(Cc4ccc(F)cc4)C3)nc3ccccc32)c1 (centres undefined)	79µM*	28µM*
NS(=O)(=O)c1ccc(N/N=C/c2cccc(Cl)c2)c([N+](=O)[O-])c1	5%	i
CCc1ccc(C(=O)c2cn(Cc3ccc(F)cc3)c3cc(OC)c(OC)cc3c2=O)cc1	-24%	35µM*
Cc1ccc(S(=O)(=O)c2cn(C)c3cc(N4CCCC4)c(F)cc3c2=O)c(C)c1	3%	i
CCOc1ccccc1N1CC(c2nc3ccccc3n2CCCCOc2cc(C)ccc2C)CC1=O (centres undefined)	-10%	i
CCc1ccc2oc(C(=O)Nc3ccc(S(=O)(=O)Nc4onc(C)c4C)cc3)cc(=O)c2c1	6%	i
CN(C(=O)C1CCN(c2ncnc3c2nc2n3CCCCC2)CC1)c1ccccc1F	2%	i
